The supplement of paper PMC8387472

How the values were obtained:
Settings in all cases: mESC; 2uM; 72 h treatment, harvest day 5
[1] = compound: O=c1cc(N2CCOCC2)oc2c(-c3ccc4c(c3)OCCO4)csc12; experiment: fraction of edited reads among all mapped reads; higher = more Cas9 editing
[2] = compound: S=c1nc[nH]c2nc[nH]c12 [6-Mercaptopurine (6-MP) Monohydrate]; experiment: as above
[3] = compound: CC(=O)O/N=C1\C(=O)N(Cc2cc(Cl)ccc2Cl)c2ccc(Cl)cc21; experiment: fraction of microhomology deletions among edited reads; higher = more MH deletions
[4] = compound: CC(C)(C#N)c1ccc(N2C(=O)OCc3cnc4ccc(-c5cnc6ccccc6c5)cc4c32)cc1; experiment: as above
[5] = compound: CCCCOc1c(C(=O)c2c(F)cc(C)cc2F)c[nH]c2nncc1-2; experiment: as above
[6] = compound: CCN1CCN(CC(=O)Nc2ccc(-c3cccc4c(=O)cc(N5CCOCC5)oc34)c3sc4ccccc4c23)CC1; experiment: as above
[7] = compound: CCc1c2c(nc3ccc(OC(=O)N4CCC(N5CCCCC5)CC4)cc13)-c1cc3c(c(=O)n1C2)COC(=O)[C@]3(O)CC [Irinotecan HCl Trihydrate]; experiment: as above
[8] = compound: CCn1c(=O)c(-c2ccc(Cl)cc2Cl)cc2cnc(Nc3ccc(N4CCNCC4)c(F)c3)nc21; experiment: as above
[9] = compound: CNc1ccc([N+](=O)[O-])c(Nc2ccc3[nH]ncc3c2)n1; experiment: as above
Mercaptopurine (6-MP) = compound: S=c1[nH]cnc2nc[nH]c12 [Mercaptopurine (6-MP)]; experiment: fraction of edited reads among all mapped reads; higher = more Cas9 editing

Row | Target | fraction of edited reads among all mapped reads [1] | fraction of edited reads among all mapped reads [2] | fraction of microhomology deletions among edited reads [3] | fraction of microhomology deletions among edited reads [4] | fraction of microhomology deletions among edited reads [5] | fraction of microhomology deletions among edited reads [6] | fraction of microhomology deletions among edited reads [7] | fraction of microhomology deletions among edited reads [8] | fraction of microhomology deletions among edited reads [9] | fraction of edited reads among all mapped reads (Mercaptopurine (6-MP))
1 | 7.0 (DMSO control at this site: 1-bp insertion 0.128, MH deletion 0.374, edited 0.098) TACTCAACCGAGACCTACGCGAACCGAAATCGTATGCCGGTGCGCAAGCAGGGCTGGCGTC | 0.067 | 0.0891 | 0.489 | 0.456 | 0.404 | 0.477 | 0.484 | 0.417 | 0.442 | 
2 | 19.0 (DMSO control at this site: 1-bp insertion 0.121, MH deletion 0.101, edited 0.057) TCTGCAGGGGTCGGAACCCGGGGGCTAGGGCTATCCCGGGGGCTAGGGCTATTAGCGAACC | 0.0353 | 0.0729 | 0.203 | 0.175 | 0.215 | 0.187 | 0.222 | 0.147 | 0.197 | 0.0901
3 | 27.0 CCAGAATTAGAACATATCATCTGGACCCTTTTCCATCTGGACCCTTTTCCAGCACACCCTG | 0.0389 | 0.0546 | 0.162 | 0.195 | 0.138 |  | 0.0693 |  | 0.225 | 0.0718
4 | 18.0 (DMSO control at this site: 1-bp insertion 0.114, MH deletion 0.789, edited 0.094) GCGCAAGTGCATAAGTTTTTCTTAAGGCGTGCCTTTAAGGCGTGCCTTTGTCGGTCCTGGA | 0.0717 | 0.0789 | 0.794 | 0.798 | 0.787 | 0.866 | 0.789 | 0.794 | 0.793 | 0.112
5 | 40.0 (DMSO control at this site: 1-bp insertion 0.072, MH deletion 0.192, edited 0.189) GCGAATCAACTGTTCAACAACAGCAGCAGCCACCTGGAGGACTACAGTGGCCTGTCCGTGT | 0.107 | 0.175 | 0.2 | 0.177 | 0.179 | 0.26 | 0.196 | 0.21 | 0.184 | 0.24
6 | 43.0 (DMSO control at this site: 1-bp insertion 0.134, MH deletion 0.714, edited 0.104) AGTTTAACTTACTCCGGCCAAAAAAGAACTGCACCTCTGGAGCGGGTTAGTGGTGGTGGTA | 0.0695 | 0.114 | 0.72 | 0.687 | 0.69 | 0.711 | 0.676 | 0.77 | 0.703 | 0.165
7 | 0.0 (DMSO control at this site: 1-bp insertion 0.463, MH deletion 0.339, edited 0.14) AGGATTACCGAGACCTACGCGAACCGAAATCGCTGTCCGGTGCGCAAGCAGGGCTGGCGTC | 0.0913 | 0.128 | 0.346 | 0.314 | 0.312 | 0.552 | 0.345 | 0.394 | 0.304 | 0.181
8 | 38.0 (DMSO control at this site: 1-bp insertion 0.063, MH deletion 0.487, edited 0.17) GGGCTGGGTGCTAAAATGAGGAGCTCCAAGAAGACTGAGGTGAACCTGGAGGCCCCTGAGC | 0.0925 | 0.157 | 0.497 | 0.485 | 0.505 | 0.546 | 0.488 | 0.513 | 0.501 | 0.193
9 | 15.0 GCGCCTCCAATGACCCAGTGGGATCCTACTCCATAATGGGATCCTGGGGATTCCTCGCTCC |  | 0.132 | 0.354 | 0.378 |  |  |  |  |  | 
10 | 29.0 (DMSO control at this site: 1-bp insertion 0.084, MH deletion 0.745, edited 0.133) TTGATGAACTTCCTCTTCTTCTCATGTCTCCGGTCTCCGGTAGGCCACGTGCATGGCCACT | 0.0905 | 0.127 | 0.727 | 0.728 | 0.734 | 0.773 | 0.719 | 0.757 | 0.738 | 0.171
